This is a sample that favours compounds with a hit; in the whole collection about 1.7% have one here.
PriA SSB inh: inhibitors of Klebsiella pneumoniae PriA binding to SSB C-terminal tail, primary screen, biochemical, AlphaScreen. PriA–SSB C-terminal tail interaction (Klebsiella pneumoniae). AlphaScreen SSBct-PriA binding, biotinylated peptide. inhibition, % at 33 µM. 430,000 tested, 0.6% active. AID 1272365, 2023; in the data active means inhibition mostly above about 37%, no sharp cut-off; inactive means mostly below about 20%
BJeLR viability: MLPCN primary cell-based screen for lethality selective to Ras in HRASV12 cells; AID 1554, 2009; BJeLR (HRASV12) viability, CellTiter-Glo ATP luminescence, 48 h; inhibition, % (no concentration beside the values); 300,000 tested, 0.17% active; in the data active means inhibition above about 50%
Yp Topo-I inh: Yersinia pestis topoisomerase I inhibitors, primary screen, biochemical, cleavage product accumulation, plate reader, single point | DNA topoisomerase I (Yersinia pestis CO92) | Y. pestis Topo-I cleavage product accumulation | activity, % at 10 µM | 360,000 tested, 0.064% active | AID 504884, 2011; in the data active means activity above about 50%, passing the limit was not always enough
PfHsp40 rescue: rescue of yeast from PfHsp40 toxicity, primary screen, S. cerevisiae, ATP luminescence. S. cerevisiae expressing PfHsp40, growth rescue. growth rescue, % at 12.5 µM. 340,000 tested, 0.68% active. AID 504582, 2011; in the data active means growth rescue above about 28%, passing the limit was not always enough;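 further: yeast W303a lacking pdr1 and pdr3 grown in galactose medium; growth measured after three days at 30 °C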
PrP UTR inh: inhibition of PrP 5' UTR reporter expression; cell-based PrP 5' UTR mRNA reporter, plate reader; inhibition, % (no concentration beside the values); 340,000 tested, 0.35% active; in the data active means inhibition above about 52%
PrPC TRFRET: inhibitors of human cell surface prion protein PrPC, primary screen, cell-based, TR-FRET. TR-FRET read-out. inhibition, % at 13.8 µM. Major prion protein (Homo sapiens), P04156. 370,000 tested, 0.43% active; in the data active means inhibition above about 24%
Hits are given with their value; ! = not confirmed by another sample.

`Cc1cccc(N=Cc2cc3c(cc2[N+](=O)[O-])OCO3)c1` gave PriA SSB inh 45, BJeLR viability inactive, Yp Topo-I inh inactive, PfHsp40 rescue inactive, PrP UTR inh inactive and PrPC TRFRET inactive.
`CCOc1ccccc1NC(=O)CC1Nc2ccccc2NC1=O` (stereo not drawn) gave PriA SSB inh inactive, BJeLR viability inactive, Yp Topo-I inh inactive, PfHsp40 rescue inactive, PrP UTR inh inactive and PrPC TRFRET inactive.
Screening O=C1/C(=C/c2ccco2)Oc2c1ccc1c2CN(Cc2ccccn2)CO1 returned PriA SSB inh 97.
Screening O=C(CNCc1ccccn1)N1CCc2ccccc2C1 returned PriA SSB inh 78.3, BJeLR viability inactive, Yp Topo-I inh inactive, PfHsp40 rescue inactive, PrP UTR inh inactive and PrPC TRFRET inactive.
`CC(=O)c1ccc(-c2cccc(-c3nc4ccccn4c3NC3CCCCC3)c2)cc1` gave PriA SSB inh 41.1, BJeLR viability inactive, Yp Topo-I inh inactive, PfHsp40 rescue inconclusive, PrP UTR inh inactive and PrPC TRFRET inactive.
C=CCNc1nc(C(=O)OCC(=O)c2cccc(Br)c2)cs1 was read as PriA SSB inh inactive, Yp Topo-I inh inactive, PfHsp40 rescue inactive, PrP UTR inh inactive and PrPC TRFRET inactive.
`O=C(CCS(=O)(=O)c1ccccc1)NCc1cncc(-c2ccsc2)c1` gave PriA SSB inh inactive.
COC(=O)COc1ccc(C)cc1-n1nc2ccccc2n1 was read as PriA SSB inh inactive, BJeLR viability inactive, Yp Topo-I inh inactive, PfHsp40 rescue 43.6, PrP UTR inh inactive and PrPC TRFRET inactive.
`c1cnc2c(OCc3cn4cccnc4n3)cccc2c1` gave PriA SSB inh 43.2, Yp Topo-I inh inactive, PfHsp40 rescue inactive, PrP UTR inh inactive and PrPC TRFRET inactive.
`CCOC(=O)c1ccc(N2C(=O)CC(N3CCC(O)(c4ccc(Cl)cc4)CC3)C2=O)cc1` (stereo not drawn) gave PriA SSB inh inactive, BJeLR viability inactive, Yp Topo-I inh inactive, PfHsp40 rescue 534, PrP UTR inh inactive and PrPC TRFRET inactive.
For CCNc1sc(C(=O)c2cccs2)c(N)c1C#N the results were PriA SSB inh inactive, BJeLR viability inactive, Yp Topo-I inh inactive, PfHsp40 rescue inactive, PrP UTR inh inactive and PrPC TRFRET inactive.
Screening Cc1c(Cl)cccc1S(=O)(=O)N(Cc1ccoc1)Cc1cccs1 returned PriA SSB inh inactive.
`COC(=O)c1cc(CNC(=O)c2ccccc2Cl)ccc1OC` gave PriA SSB inh inactive, BJeLR viability inactive, Yp Topo-I inh inactive, PfHsp40 rescue 47.3, PrP UTR inh inactive and PrPC TRFRET inactive.
CCCNc1nc(SC)nc2c1cnn2CCNC(=O)c1c(-c2ccccc2Cl)noc1C was read as PriA SSB inh 62.5.
Screening COc1ccc(OC)c2[nH]c(=O)c(CCNC(C)=O)cc12 returned PriA SSB inh inactive, BJeLR viability inactive, Yp Topo-I inh inactive, PfHsp40 rescue inactive, PrP UTR inh inactive and PrPC TRFRET inactive.
N#C/C(=C\c1c[nH]c2ccccc12)C(=O)Nc1cccc(C(F)(F)F)c1 was read as PriA SSB inh inactive.
For C=CCC[C@@H](Cc1ccc(F)cc1)C(=O)OC[C@H](Cc1c[nH]c2ccccc12)NC(=O)[C@@H](CC=C)CC(=O)NCCO the results were PriA SSB inh inactive, Yp Topo-I inh inactive, PfHsp40 rescue 33, PrP UTR inh inactive and PrPC TRFRET inactive.
Screening CCCCCN=C(N)N/N=C/c1c[nH]c2ccc(OC)cc12 returned BJeLR viability 69.6, Yp Topo-I inh inactive, PfHsp40 rescue inactive, PrP UTR inh inactive and PrPC TRFRET inactive.
`O=C(Cc1ccc(F)cc1)NCCS(=O)(=O)N1CCN(c2cccc(Cl)c2)CC1` gave PriA SSB inh 38.4, BJeLR viability inactive, Yp Topo-I inh inactive, PfHsp40 rescue inactive, PrP UTR inh inactive and PrPC TRFRET inactive.
For Clc1ccc(CSC(Cn2ccnc2)c2ccc(Cl)cc2Cl)cc1 (stereo not drawn) the results were PriA SSB inh inactive, BJeLR viability inactive, Yp Topo-I inh 57.3, PfHsp40 rescue 146.7, PrP UTR inh inactive and PrPC TRFRET inactive.
For COC(=O)c1ccc(CSc2nc(C)cc(C(F)(F)F)n2)cc1 the results were PriA SSB inh 38.0.
For Cc1cc(NC(=O)CCSc2nc(-c3ccco3)cc(C(F)(F)F)n2)no1 the results were PriA SSB inh inactive, BJeLR viability inactive, Yp Topo-I inh inactive, PfHsp40 rescue inactive, PrP UTR inh inactive and PrPC TRFRET inactive.
O=C(c1ccccn1)N1CCN(c2ccc(-c3ccccn3)nn2)CC1 was read as PriA SSB inh 157.0.
Screening COc1ccc(Cl)cc1C(=O)N1CC(c2nc(-c3cccc(C(F)(F)F)c3)no2)C1 returned PriA SSB inh inactive.
For COc1ccc(C(=O)Oc2cccc3cccnc23)cc1[N+](=O)[O-] the results were PriA SSB inh inactive, BJeLR viability inactive, Yp Topo-I inh inactive, PfHsp40 rescue inactive, PrP UTR inh inactive and PrPC TRFRET inactive.
`CC(=O)N1CCN(c2ccc(NCc3ccc4c(c3)OCO4)cc2)CC1` gave PriA SSB inh inactive, BJeLR viability inactive, Yp Topo-I inh inactive, PfHsp40 rescue inactive, PrP UTR inh inactive and PrPC TRFRET inactive.
For COC(=O)Nc1ccc(S(=O)(=O)NNC(=O)c2c(O)c3ccccc3[nH]c2=O)cc1 the results were PriA SSB inh inactive, BJeLR viability inactive, Yp Topo-I inh inactive, PfHsp40 rescue 52, PrP UTR inh inactive and PrPC TRFRET inactive.
Cc1cc(C)c2c(=O)n3c(nc2c1)C(Cc1ccc(O)cc1)NC(=O)c1cc2ccccc2cc1-3 (stereo not drawn) was read as Yp Topo-I inh 59 and PrPC TRFRET inactive.
For NC(=NOC(=O)Cc1ccc([N+](=O)[O-])cc1)c1ccccn1 the results were PriA SSB inh 42.
`O=c1[nH]c(-c2ccccn2)nc2ccccc12` gave PriA SSB inh 42.0, BJeLR viability inactive, Yp Topo-I inh inactive, PfHsp40 rescue inactive, PrP UTR inh inactive and PrPC TRFRET inactive.
Screening Cc1cc(O)c2ncccc2c1 returned PriA SSB inh inactive.
Screening Brc1ccc2nc(-c3ccco3)c(Cc3ccsc3)n2c1 returned PrPC TRFRET 34.0.
For CN(C)S(=O)(=O)c1ccc(C(=O)NCc2ccccc2)cc1 the results were PriA SSB inh inactive, BJeLR viability inactive, Yp Topo-I inh inactive, PfHsp40 rescue inactive, PrP UTR inh inactive and PrPC TRFRET inactive.
For CCOC(=O)c1c(-c2ccc(OC)cc2)csc1N the results were PriA SSB inh 40.
For Cc1cc(SCC(=O)N2CCCc3ccccc32)n2nc(C)c(-c3ccccc3)c2n1 the results were PriA SSB inh inactive.
Screening Cc1ccc(CSc2nnc(-c3ccncc3)n2CC2CCCO2)cc1 (stereo not drawn) returned PriA SSB inh inactive, BJeLR viability inactive, Yp Topo-I inh inactive, PfHsp40 rescue 53.7, PrP UTR inh inactive and PrPC TRFRET inactive.
For Cc1ccc(S(=O)(=O)N=C2NC(=O)/C(=C/c3cc([N+](=O)[O-])ccc3O)S2)cc1 the results were PriA SSB inh inactive.
Screening O=C(Cn1cnc2ccccc21)N1CCN(c2cc(-n3cncn3)ncn2)CC1 returned PriA SSB inh inactive.
Screening CCCNc1nc(C)cc(-c2cc(C(=O)NCc3ccccc3)on2)n1 returned PriA SSB inh inactive, BJeLR viability inactive, Yp Topo-I inh inactive, PfHsp40 rescue inactive, PrP UTR inh inactive and PrPC TRFRET inactive.
For CCc1nnc2c(=O)n(-c3cccc(F)c3)ccn12 the results were PriA SSB inh inactive.
For COc1ccccc1N1CCN(S(=O)(=O)c2ccc3c4c(cccc24)C(=O)N3)CC1 the results were PriA SSB inh 35.0!, BJeLR viability inactive, Yp Topo-I inh inactive, PfHsp40 rescue inactive, PrP UTR inh inactive and PrPC TRFRET inactive.
For Cn1c(=NC(=O)c2ccc(S(=O)(=O)N3CCOCC3)cc2)sc2cc3c(cc21)OCO3 the results were PriA SSB inh inactive.
COc1nn(C)cc1C(=O)N(Cc1ccccn1)c1nc2c(Cl)cccc2s1 was read as PriA SSB inh inactive.

Screening results: PubChem BioAssay, several laboratories
